{"source": "paper PMC7862700", "about": "“An all-to-all approach to the identification of sequence-specific readers for epigenetic DNA modifications on cytosine”", "assay_in_all_cases": "DAPPL (digital affinity profiling via proximity ligation, sequencing); 10 mM Tris-HCl pH 7.5, 50 mM NaCl, 1 mM DTT, 4% glycerol, room temperature, 30 min; GST-TFs on glutathione beads, 16-mer random dsDNA library, 0.1% formaldehyde crosslink after washing; high values mean tight binding", "details_in_all_cases": "protein: recombinant; tags: N-terminal GST; dsDNA, one strand shown", "key": {"GABPA": {"target": "T1, GABPA (Homo sapiens, UniProt Q06546 1-454)", "T1 sequence": "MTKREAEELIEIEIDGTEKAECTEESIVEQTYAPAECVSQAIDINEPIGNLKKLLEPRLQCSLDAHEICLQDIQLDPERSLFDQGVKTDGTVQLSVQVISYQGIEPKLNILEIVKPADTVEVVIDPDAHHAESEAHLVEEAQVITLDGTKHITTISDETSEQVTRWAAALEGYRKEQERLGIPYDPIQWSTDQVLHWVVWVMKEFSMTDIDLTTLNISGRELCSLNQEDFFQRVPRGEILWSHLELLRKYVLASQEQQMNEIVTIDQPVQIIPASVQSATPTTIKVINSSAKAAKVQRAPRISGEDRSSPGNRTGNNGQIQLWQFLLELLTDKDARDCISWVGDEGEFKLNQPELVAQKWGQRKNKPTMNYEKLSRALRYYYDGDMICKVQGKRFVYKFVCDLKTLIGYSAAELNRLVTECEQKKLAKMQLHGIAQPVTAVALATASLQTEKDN", "method_in_brief": "(§1)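 Pools were built from human transcription factors expressed in yeast as GST fusions, captured on glutathione beads and DNA-barcoded, along with a tag-only sample. Incubation with 200 nmole of a 16-mer random double-stranded DNA library lasted 30 min at room temperature in Tris/NaCl/DTT/glycerol buffer, and was followed by washing, 0.1% formaldehyde crosslinking, proximity ligation, PCR amplification and Illumina NextSeq500 sequencing. Binding signal is the quotient of each hexamer's read frequency for a factor and its frequency for the tag-only sample.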"}, "ERG": {"target": "T2, ERG (Homo sapiens, UniProt P11308 1-479)", "T2 sequence": "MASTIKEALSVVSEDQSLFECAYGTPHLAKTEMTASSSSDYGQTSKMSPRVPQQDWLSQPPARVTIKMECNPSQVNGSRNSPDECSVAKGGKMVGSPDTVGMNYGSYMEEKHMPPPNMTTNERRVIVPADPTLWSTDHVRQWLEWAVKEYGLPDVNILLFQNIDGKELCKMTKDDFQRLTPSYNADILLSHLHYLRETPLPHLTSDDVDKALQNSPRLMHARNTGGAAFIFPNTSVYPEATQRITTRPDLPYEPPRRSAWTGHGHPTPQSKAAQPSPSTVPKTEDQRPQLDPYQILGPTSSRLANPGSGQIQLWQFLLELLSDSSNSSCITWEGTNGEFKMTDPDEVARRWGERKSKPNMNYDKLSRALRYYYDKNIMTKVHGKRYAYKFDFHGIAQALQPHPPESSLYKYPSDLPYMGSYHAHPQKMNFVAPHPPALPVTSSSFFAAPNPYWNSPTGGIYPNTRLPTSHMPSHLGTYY", "method_in_brief": "as §1"}, "ELF1": {"target": "ELF1 (Homo sapiens, UniProt P32519 1-619)", "sequence (P32519 whole entry)": "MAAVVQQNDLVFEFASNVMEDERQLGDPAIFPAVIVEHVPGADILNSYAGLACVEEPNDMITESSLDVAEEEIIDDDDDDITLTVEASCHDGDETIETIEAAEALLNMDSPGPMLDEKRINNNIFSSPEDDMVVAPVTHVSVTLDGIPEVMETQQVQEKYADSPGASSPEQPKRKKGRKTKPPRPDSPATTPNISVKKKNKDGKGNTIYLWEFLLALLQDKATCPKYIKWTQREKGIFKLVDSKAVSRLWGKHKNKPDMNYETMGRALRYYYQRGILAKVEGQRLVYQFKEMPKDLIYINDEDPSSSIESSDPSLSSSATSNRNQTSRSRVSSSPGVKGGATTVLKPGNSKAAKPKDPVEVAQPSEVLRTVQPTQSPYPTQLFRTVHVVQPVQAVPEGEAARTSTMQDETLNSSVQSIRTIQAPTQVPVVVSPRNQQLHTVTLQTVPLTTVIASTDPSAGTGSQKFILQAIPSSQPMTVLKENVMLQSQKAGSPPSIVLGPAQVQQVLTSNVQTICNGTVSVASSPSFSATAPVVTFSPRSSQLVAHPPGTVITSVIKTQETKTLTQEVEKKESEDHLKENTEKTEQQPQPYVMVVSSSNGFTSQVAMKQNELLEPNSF", "method_in_brief": "as §1"}, "EHF": {"target": "T3, EHF (Homo sapiens, UniProt Q9NZC4 1-300)", "T3 sequence": "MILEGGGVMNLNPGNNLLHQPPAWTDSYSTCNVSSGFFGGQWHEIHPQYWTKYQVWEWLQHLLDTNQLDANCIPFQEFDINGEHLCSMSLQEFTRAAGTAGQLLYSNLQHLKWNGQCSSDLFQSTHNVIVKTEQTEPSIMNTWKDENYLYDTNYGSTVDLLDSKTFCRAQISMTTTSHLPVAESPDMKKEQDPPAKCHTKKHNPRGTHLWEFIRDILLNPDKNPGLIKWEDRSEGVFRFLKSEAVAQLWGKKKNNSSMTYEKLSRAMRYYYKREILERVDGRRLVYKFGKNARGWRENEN", "method_in_brief": "as §1"}, "SPI1": {"target": "SPI1 (Homo sapiens, UniProt P17947 1-270)", "method_in_brief": "as §1"}, "SPIB": {"target": "SPIB (Homo sapiens, UniProt Q01892 1-262)", "sequence (Q01892 whole entry)": "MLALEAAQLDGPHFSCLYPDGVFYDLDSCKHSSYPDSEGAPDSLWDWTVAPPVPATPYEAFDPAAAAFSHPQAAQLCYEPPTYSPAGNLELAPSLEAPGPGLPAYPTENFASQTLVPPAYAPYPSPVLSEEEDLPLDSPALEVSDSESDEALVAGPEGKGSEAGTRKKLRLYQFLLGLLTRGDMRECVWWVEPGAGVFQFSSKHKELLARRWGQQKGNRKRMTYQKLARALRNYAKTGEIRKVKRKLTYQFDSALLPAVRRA", "method_in_brief": "as §1"}, "ETV5": {"target": "ETV5 (Homo sapiens, UniProt P41161 1-510)", "sequence (P41161 whole entry)": "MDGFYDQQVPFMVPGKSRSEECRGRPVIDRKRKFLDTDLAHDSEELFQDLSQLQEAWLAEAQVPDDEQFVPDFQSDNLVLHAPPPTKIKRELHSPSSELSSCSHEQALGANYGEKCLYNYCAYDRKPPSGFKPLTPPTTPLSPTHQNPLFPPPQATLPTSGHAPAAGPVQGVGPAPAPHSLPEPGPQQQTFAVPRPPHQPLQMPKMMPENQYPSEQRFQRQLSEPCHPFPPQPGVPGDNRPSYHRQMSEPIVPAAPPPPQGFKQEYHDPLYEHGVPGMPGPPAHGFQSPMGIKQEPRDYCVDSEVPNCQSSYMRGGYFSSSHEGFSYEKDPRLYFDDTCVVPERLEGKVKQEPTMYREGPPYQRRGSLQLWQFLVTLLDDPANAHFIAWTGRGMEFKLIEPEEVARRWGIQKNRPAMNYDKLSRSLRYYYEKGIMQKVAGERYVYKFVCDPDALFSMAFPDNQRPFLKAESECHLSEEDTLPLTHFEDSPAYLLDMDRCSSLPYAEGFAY", "method_in_brief": "as §1"}, "ELF4": {"target": "ELF4 (Homo sapiens, UniProt Q99607 1-663)", "sequence (Q99607 whole entry)": "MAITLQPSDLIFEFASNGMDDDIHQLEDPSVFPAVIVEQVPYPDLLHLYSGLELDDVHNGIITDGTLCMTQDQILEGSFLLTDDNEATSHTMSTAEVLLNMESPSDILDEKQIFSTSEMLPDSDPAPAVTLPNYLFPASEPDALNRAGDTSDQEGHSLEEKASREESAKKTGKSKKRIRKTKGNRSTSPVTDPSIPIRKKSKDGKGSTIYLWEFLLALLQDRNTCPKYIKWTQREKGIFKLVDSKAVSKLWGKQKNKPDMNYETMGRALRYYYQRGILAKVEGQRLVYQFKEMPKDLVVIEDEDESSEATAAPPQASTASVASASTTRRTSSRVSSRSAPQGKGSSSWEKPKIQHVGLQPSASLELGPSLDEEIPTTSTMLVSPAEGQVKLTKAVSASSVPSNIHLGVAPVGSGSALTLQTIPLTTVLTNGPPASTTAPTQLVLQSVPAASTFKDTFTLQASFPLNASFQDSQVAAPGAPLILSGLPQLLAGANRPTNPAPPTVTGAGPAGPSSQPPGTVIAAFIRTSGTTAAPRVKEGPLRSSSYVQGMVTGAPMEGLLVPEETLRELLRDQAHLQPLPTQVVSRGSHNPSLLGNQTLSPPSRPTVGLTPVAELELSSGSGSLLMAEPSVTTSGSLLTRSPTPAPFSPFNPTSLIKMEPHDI", "method_in_brief": "as §1"}, "ETV1": {"target": "ETV1 (Homo sapiens, UniProt P50549 1-477)", "sequence (P50549 whole entry)": "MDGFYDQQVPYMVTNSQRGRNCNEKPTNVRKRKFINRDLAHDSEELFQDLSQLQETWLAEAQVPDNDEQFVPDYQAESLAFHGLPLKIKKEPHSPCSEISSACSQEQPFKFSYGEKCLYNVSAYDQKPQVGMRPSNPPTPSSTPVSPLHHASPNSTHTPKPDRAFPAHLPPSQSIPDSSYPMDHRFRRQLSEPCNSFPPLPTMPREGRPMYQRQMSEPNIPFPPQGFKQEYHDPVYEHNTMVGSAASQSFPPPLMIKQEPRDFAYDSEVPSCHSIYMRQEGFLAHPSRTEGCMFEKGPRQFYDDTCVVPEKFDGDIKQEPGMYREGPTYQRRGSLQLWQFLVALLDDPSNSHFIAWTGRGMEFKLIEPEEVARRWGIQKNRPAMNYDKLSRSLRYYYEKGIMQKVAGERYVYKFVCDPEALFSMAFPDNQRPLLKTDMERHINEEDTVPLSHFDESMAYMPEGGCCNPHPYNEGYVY", "method_in_brief": "as §1"}, "ETV3L": {"target": "T4, ETV3L (Homo sapiens, UniProt Q6ZN32 1-361)", "T4 sequence": "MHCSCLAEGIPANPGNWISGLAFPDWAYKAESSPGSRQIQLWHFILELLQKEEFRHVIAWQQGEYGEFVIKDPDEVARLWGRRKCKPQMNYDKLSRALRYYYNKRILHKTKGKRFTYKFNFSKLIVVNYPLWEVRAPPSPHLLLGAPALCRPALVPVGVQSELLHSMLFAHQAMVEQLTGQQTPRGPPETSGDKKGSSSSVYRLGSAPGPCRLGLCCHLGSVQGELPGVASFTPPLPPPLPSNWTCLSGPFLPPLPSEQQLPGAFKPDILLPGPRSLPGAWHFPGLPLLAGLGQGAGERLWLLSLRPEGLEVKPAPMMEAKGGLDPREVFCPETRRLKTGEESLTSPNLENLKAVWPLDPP", "method_in_brief": "as §1"}, "ETS2": {"target": "T5, ETS2 (Homo sapiens, UniProt P15036 1-469)", "T5 sequence": "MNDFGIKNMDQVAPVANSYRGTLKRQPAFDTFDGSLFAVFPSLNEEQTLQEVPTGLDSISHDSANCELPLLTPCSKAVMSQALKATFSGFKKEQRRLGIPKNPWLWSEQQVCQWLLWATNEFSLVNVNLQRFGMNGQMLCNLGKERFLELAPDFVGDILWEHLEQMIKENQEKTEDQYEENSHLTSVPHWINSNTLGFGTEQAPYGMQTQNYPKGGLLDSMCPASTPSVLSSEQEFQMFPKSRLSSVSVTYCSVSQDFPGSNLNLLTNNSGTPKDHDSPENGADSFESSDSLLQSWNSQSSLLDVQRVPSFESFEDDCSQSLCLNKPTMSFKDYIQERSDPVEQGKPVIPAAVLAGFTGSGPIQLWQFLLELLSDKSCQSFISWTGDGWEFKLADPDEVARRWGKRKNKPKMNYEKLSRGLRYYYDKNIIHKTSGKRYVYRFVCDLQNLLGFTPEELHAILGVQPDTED", "method_in_brief": "as §1"}, "ETV7": {"target": "T6, ETV7 (Homo sapiens, UniProt Q9Y603 1-341)", "T6 sequence": "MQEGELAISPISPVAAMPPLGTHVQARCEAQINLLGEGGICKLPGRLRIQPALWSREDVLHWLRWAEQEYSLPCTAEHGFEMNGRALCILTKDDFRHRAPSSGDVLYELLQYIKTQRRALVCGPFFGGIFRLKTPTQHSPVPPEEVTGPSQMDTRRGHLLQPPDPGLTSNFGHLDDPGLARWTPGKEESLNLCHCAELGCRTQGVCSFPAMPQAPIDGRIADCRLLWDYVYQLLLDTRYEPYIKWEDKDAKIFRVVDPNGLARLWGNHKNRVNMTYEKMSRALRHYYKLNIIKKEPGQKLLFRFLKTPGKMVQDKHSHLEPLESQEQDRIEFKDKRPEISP", "method_in_brief": "as §1"}}, "data": [{"sequence": "AGAAAA", "values": [{"measurement": "binding signal", "setting": "GABPA", "value": "1.03 fold enrichment (6-mer frequency, TF over GST control)"}, {"measurement": "binding signal", "setting": "ERG", "value": "1.02 fold enrichment (6-mer frequency, TF over GST control)"}, {"measurement": "binding signal", "setting": "ELF1", "value": "1.02 fold enrichment (6-mer frequency, TF over GST control)"}, {"measurement": "binding signal", "setting": "EHF", "value": "1.02 fold enrichment (6-mer frequency, TF over GST control)"}, {"measurement": "binding signal", "setting": "SPI1", "value": "1.11 fold enrichment (6-mer frequency, TF over GST control)"}, {"measurement": "binding signal", "setting": "SPIB", "value": "1.08 fold enrichment (6-mer frequency, TF over GST control)"}, {"measurement": "binding signal", "setting": "ETV5", "value": "1.02 fold enrichment (6-mer frequency, TF over GST control)"}, {"measurement": "binding signal", "setting": "ELF4", "value": "1.04 fold enrichment (6-mer frequency, TF over GST control)"}, {"measurement": "binding signal", "setting": "ETV1", "value": "1.05 fold enrichment (6-mer frequency, TF over GST control)"}, {"measurement": "binding signal", "setting": "ETV3L", "value": "1 fold enrichment (6-mer frequency, TF over GST control)"}, {"measurement": "binding signal", "setting": "ETS2", "value": "1.09 fold enrichment (6-mer frequency, TF over GST control)"}, {"measurement": "binding signal", "setting": "ETV7", "value": "1.04 fold enrichment (6-mer frequency, TF over GST control)"}]}]}
